Source: PubChem BioAssay
Only some compounds are listed: those with a hit (about 2.5% of all), similar ones and a draw of the others.
Mcl-1 Bim block: inhibitors of Bim peptide binding to Mcl-1, primary screen, biochemical, bead-based flow cytometry, multiplex; Induced myeloid leukemia cell differentiation protein Mcl-1 (Homo sapiens), Q07820; Bim peptide-Mcl-1 binding; inhibition, % at 10 µM; hit rate 0.1% among 190,000; AID 1009, 2008; in the data active = inhibition above about 40%;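 also: 0% = no compound tracer wells and 100% = peptide blocker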
14-3-3 Bad inh: inhibitors of 14-3-3 zeta/Bad binding, primary screen, biochemical, TR-FRET, bovine 14-3-3 zeta; TR-FRET 14-3-3zeta/Dy647-pBad peptide displacement, 1 h; 14-3-3 protein zeta/delta (Bos taurus), P63103; inhibition, % at 21.7 µM; hit rate 0.71% among 220,000;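 active = inhibition above about 70%, limit read from the data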;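 also: 0% = full 14-3-3 plus peptide FRET controls and 100% = background without 14-3-3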
Target sequence (P63103 whole entry, looked up): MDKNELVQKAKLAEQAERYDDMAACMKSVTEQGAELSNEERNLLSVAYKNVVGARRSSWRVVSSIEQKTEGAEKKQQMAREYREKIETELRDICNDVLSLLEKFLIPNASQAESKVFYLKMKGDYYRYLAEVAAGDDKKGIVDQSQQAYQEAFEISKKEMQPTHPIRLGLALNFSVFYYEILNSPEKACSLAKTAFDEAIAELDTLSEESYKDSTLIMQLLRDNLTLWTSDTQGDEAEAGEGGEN
MCL1 BIM primary: inhibitors of MCL1 binding to BIM-BH3, primary screen, biochemical, fluorescence polarization. hit rate 0.68% among 320,000. GST-MCL1 / FITC-Bim-BH3 fluorescence polarization. Induced myeloid leukemia cell differentiation protein Mcl-1 (Homo sapiens), Q07820. inhibition, % at 10.9 µM;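 active = inhibition above the mean inhibition of all tested compounds plus 3 SD, set per campaign, cut at about 40% in these data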;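 also: 0% = DMSO wells and 100% = unlabeled Bim-BH3 peptide control; higher means more loss of mP so more displacement of Bim peptide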
Mcl1 Noxa PPI: Mcl-1/Noxa binding inhibitors, primary screen, biochemical, TR-FRET, 1536-well. hit rate 1.5% among 220,000. inhibition, % at 21.7 µM. TR-FRET Mcl-1/Noxa peptide binding, 2 h. AID 1022, 2008. Induced myeloid leukemia cell differentiation protein Mcl-1 (Homo sapiens), Q07820;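 active = compounds that cut the protein-peptide binding signal by more than 50% relative to plate controls in a single-dose test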;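 also: His-tagged Mcl-1 with rhodamine Noxa BH3 peptide and terbium anti-His antibody; 0% = Mcl-1 plus Noxa peptide wells and 100% = peptide-only wells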
Mcl1-Bid inh: Mcl-1/Bid binding inhibitors, primary screen, biochemical, TR-FRET, 1536-well. hit rate 0.97% among 220,000. TR-FRET Mcl-1/Bid-Dy647 peptide binding. inhibition, % at 21.7 µM. AID 1021, 2008;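 active = compounds that cut the binding signal by more than half at the single screening dose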;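 also: His-tagged Mcl-1 with europium anti-His antibody binding Bid BH3 peptide; 0% = Mcl-1 plus peptide wells and 100% = peptide-only wells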
An asterisk follows results filed as active.

`COc1ccc(CN=C2NN=C(c3ccc(Cl)cc3)CS2)cc1` gave Mcl-1 Bim block -1.0, 14-3-3 Bad inh 0.3, MCL1 BIM primary 1.4, Mcl1 Noxa PPI 57.6* and Mcl1-Bid inh -13.2.
Screening COc1ccc(C2(C(=O)Nc3ccc(C(=O)O)cc3)CCOCC2)cc1 returned Mcl-1 Bim block 0.0, 14-3-3 Bad inh -13.3, MCL1 BIM primary -1.7, Mcl1 Noxa PPI -4.8 and Mcl1-Bid inh 59.1*.
Screening O=C(O)CCn1cc(/C=C\C(=O)c2ccc(Cl)cc2)c(-c2cccc(Br)c2)n1 returned Mcl-1 Bim block -2.0, 14-3-3 Bad inh -4.0, MCL1 BIM primary 0.9, Mcl1 Noxa PPI 19.6 and Mcl1-Bid inh 58.3*.
Screening Cc1c(CCOC(=O)c2cc([N+](=O)[O-])cc([N+](=O)[O-])c2)sc[n+]1CC(=O)c1ccccc1 returned Mcl-1 Bim block -2.0, 14-3-3 Bad inh -5.9, MCL1 BIM primary 7.6, Mcl1 Noxa PPI 3.1 and Mcl1-Bid inh -26.4.
`COc1ccc2nc(NC(=O)Nc3cccc4ccccc34)sc2c1` gave Mcl-1 Bim block 0.0, 14-3-3 Bad inh -13.1, MCL1 BIM primary -2.7, Mcl1 Noxa PPI 75.2* and Mcl1-Bid inh -32.7.
Screening O=Cc1cn(-c2ccccc2)nc1-c1cc2cc(O)ccc2oc1=O returned Mcl-1 Bim block -2.0, 14-3-3 Bad inh 46.9, MCL1 BIM primary -14.0, Mcl1 Noxa PPI 37.6 and Mcl1-Bid inh 61.2*.
For O=C(c1ccc(Br)cc1)N1CCN(Cc2ccccc2)CC1 the results were MCL1 BIM primary 0.7.
`Nc1ccccc1-c1nc2ccccc2s1` gave Mcl-1 Bim block 0.0, 14-3-3 Bad inh 72.8*, MCL1 BIM primary 7.7, Mcl1 Noxa PPI 10.2 and Mcl1-Bid inh -13.2.
Screening Cc1ccc(Nc2ccc(N)cc2S(=O)(=O)O)cc1 returned 14-3-3 Bad inh 6.9, MCL1 BIM primary 35.0, Mcl1 Noxa PPI 20.6 and Mcl1-Bid inh -27.1.
CCOc1ccc(C2C(C#N)=C(N)Oc3cc(C)n(Cc4ccco4)c(=O)c32)cc1OC (configuration not stated) was read as Mcl-1 Bim block 0.0, 14-3-3 Bad inh -5.2, MCL1 BIM primary 14.4, Mcl1 Noxa PPI 0.5 and Mcl1-Bid inh -29.9.
For O=C(Nc1ccc(N2CCOCC2)cc1)Nc1ccc2nc(-c3ccco3)c(-c3ccco3)nc2c1 the results were Mcl-1 Bim block 7.0, 14-3-3 Bad inh 4.5, MCL1 BIM primary 12.4, Mcl1 Noxa PPI 102.1* and Mcl1-Bid inh 42.5.
Screening Cc1cccc(C2C3=C(Nc4[nH]n(-c5ccccc5)c(=O)c42)c2ccccc2C3=O)c1 (configuration not stated) returned Mcl-1 Bim block -4.0, 14-3-3 Bad inh -0.6, Mcl1 Noxa PPI 65.2* and Mcl1-Bid inh -38.5.
O=C(c1cnccn1)N1CCc2ccccc21 was read as Mcl-1 Bim block 2.0, 14-3-3 Bad inh -17.8, MCL1 BIM primary 10.6, Mcl1 Noxa PPI 29.6 and Mcl1-Bid inh -36.3.
`COc1cc(CNC(C)(C)CO)cc(Br)c1OCc1ccc(Cl)cc1` gave Mcl-1 Bim block -1.0, 14-3-3 Bad inh 7.0, MCL1 BIM primary 6.0, Mcl1 Noxa PPI 3.2 and Mcl1-Bid inh -23.0.
`COC(=O)CSc1n[nH]c(-c2cccnc2)n1` gave Mcl-1 Bim block -2.0, 14-3-3 Bad inh 22.3, MCL1 BIM primary 5.2, Mcl1 Noxa PPI 16.1 and Mcl1-Bid inh -2.1.
`COc1cc2[nH]c(C(=O)NCCc3ccccc3)cc2c(OC)c1OC` gave MCL1 BIM primary 1.3.
For COc1cccc(OC)c1C(=O)N1CCN(c2ccccn2)CC1 the results were Mcl-1 Bim block 1.0, 14-3-3 Bad inh -4.9, MCL1 BIM primary 5.0, Mcl1 Noxa PPI 35.2 and Mcl1-Bid inh 94.7*.
For COc1ccc(/C=C2\SC(=S)N(CCC(=O)NC3=NCCS3)C2=O)cc1OC the results were Mcl-1 Bim block 0.0, 14-3-3 Bad inh 15.7, MCL1 BIM primary 11.4, Mcl1 Noxa PPI 55.6* and Mcl1-Bid inh 21.9.
For Cc1ccc(C)c(NC(=O)CCC(=O)N/N=C/c2cc([N+](=O)[O-])ccc2O)c1 the results were Mcl-1 Bim block -1.0, 14-3-3 Bad inh -13.1, MCL1 BIM primary 12.0, Mcl1 Noxa PPI -23.5 and Mcl1-Bid inh -40.6.
